Source: PubChem BioAssay (National Center for Advancing Translational Sciences (NCATS))
Only some compounds are listed: those with a hit (about 3.8% of all), similar ones and a draw of the others.
rTrxR1 inhibitor: qHTS Assay for Inhibitors of Mammalian Selenoprotein Thioredoxin Reductase 1 (TrxR1): qHTS. Thioredoxin reductase 1, cytoplasmic (Rattus norvegicus), O89049. recombinant rTrxR1, NADPH fluorescence consumption, selenite substrate. Potency, µM (top dose mostly 114 µM), inactives show top-dose activity change, negative = inhibition, actives largely listed as inhibitors. hit rate 1% among 390,000; also: nearly all actives have a fitted effect of over 65% in size
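Rat TrxR1 (90 nM in the dispensed reagent) was pre-reduced with 400 uM NADPH for 5 min at room temperature, then incubated with compound for 15 min. After 400 uM selenite was added, NADPH fluorescence (Ex 340/Em 450 nm) was followed for 8 min.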
TrxR1 substrate: qHTS Assay for Substrates of Mammalian Selenoprotein Thioredoxin Reductase 1 (TrxR1): qHTS; Potency, µM (top dose mostly 114 µM), for the others: at the highest dose activity change, negative = substrate turnover; purified TrxR1 substrate turnover, NADPH consumption readout; hit rate 0.01% among 390,000; AID 588456, 2011; also: nearly all actives have a fitted effect of over 50% in size
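Rat TrxR1, dispensed at 90 nM, was prereduced with 400 uM NADPH (final) for 5 min at ~22 deg C, then incubated with compound 15 min before 400 uM selenite. A first-read NADPH fluorescence drop versus no-compound background flagged substrates.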
Sfp inh: qHTS Assay for Inhibitors of Bacillus subtilis Sfp phosphopantetheinyl transferase (PPTase) | 4'-phosphopantetheinyl transferase ffp (Bacillus subtilis), Q9F4F7 | Biochemical Sfp PPTase activity, qHTS | Potency, µM, inactives show largest response in the series, negative = inhibition, actives largely listed as inhibitors | hit rate 3.5% among 310,000;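 also: the enzyme is Sfp with the accession as filed and its product quenches rhodamine fluorescence; 0% = enzyme reaction without inhibitor and -100% = no enzyme wells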
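Buffer: 50 mM Hepes-Na pH 7.6, 10 mM MgCl2, 0.01% Nonidet P-40, 0.01% BSA. Enzyme 15 nM, pre-exposed to compound 15 min; substrates then added and fluorescence change tracked over 30 min.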
KAT2A inh: qHTS Assay for Inhibitors of GCN5L2. Histone acetyltransferase KAT2A (Homo sapiens), Q92830. GCN5L2 HAT assay, ThioGlo1 CoA-SH fluorescence. Potency, µM (top dose mostly 58.9 µM), inactives show top-dose activity change, negative = inhibition, most hits filed as inhibitors. hit rate 0.21% among 390,000
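ThioGlo1-coupled HAT assay: 20nM GCN5L2, 70uM acetyl-CoA, 75uM H3(1-25) peptide, pH 7.5. Fluorescence read at 340/540nm at start and after 20 min at room temperature.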
VDR inh: Inhibitors of the vitamin D receptor (VDR): qHTS. Vitamin D3 receptor (Homo sapiens), P11473. VDR-SRC2-3 peptide fluorescence polarization, 2 h. Potency, µM, without a hit: max response, negative = inhibition, actives largely listed as inhibitors. hit rate 0.93% among 400,000. AID 504847, 2011
Target sequence (P11473 whole entry, looked up): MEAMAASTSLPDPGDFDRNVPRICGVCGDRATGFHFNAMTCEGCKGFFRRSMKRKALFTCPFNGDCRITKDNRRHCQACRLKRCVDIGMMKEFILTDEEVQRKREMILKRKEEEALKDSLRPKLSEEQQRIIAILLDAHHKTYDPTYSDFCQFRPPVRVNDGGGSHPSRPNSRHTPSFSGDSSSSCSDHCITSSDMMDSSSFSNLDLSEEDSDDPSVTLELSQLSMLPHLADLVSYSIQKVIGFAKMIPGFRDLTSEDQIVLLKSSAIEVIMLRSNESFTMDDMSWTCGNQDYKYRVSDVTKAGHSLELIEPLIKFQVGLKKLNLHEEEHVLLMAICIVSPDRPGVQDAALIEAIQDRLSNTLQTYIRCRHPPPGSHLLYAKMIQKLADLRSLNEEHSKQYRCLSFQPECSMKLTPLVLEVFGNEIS
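Two reagent solutions held at 4 deg C in the dark were dispensed, compounds pinned at 23 nl, and the mixture incubated 2 h at room temperature. Read-out: fluorescence polarization of VDR–SRC2-3 peptide binding.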
GLS inhibitor: qHTS for Inhibitors of Glutaminase (GLS) | Potency, µM (titrated, usually from 45.5 µM), for the others: at the highest dose activity change, negative = inhibition, most hits filed as inhibitors | GLS enzymatic activity, qHTS titration | hit rate 0.21% among 410,000 | Glutaminase kidney isoform, mitochondrial (Homo sapiens), O94925
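hKGA in 45 mM KH2PO4 (pH 8.2), 0.02% Tween-20 with compound, then 1mM L-Glutamine (stock as added) plus glutamate oxidase/HRP/Amplex red coupling mix. Fluorescence read initially and after 30 min at RT; signal change reflects glutamate formation.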
Active calls of the source: *; [ ] = another dose, or the depositor's remark. Calls follow the shape of the dose curve; as a rule, active = well fitted curve in the direction sought with a large enough effect; inconclusive = small, poorly fitted or top-dose-only effect, or another doubt; inactive = no such curve, though single readings can be large; an effect the other way counts as inactive or inconclusive. Unless noted, % is scaled to controls: 0 for no effect and ±100 for the full control effect; potency is read from the fitted curve at half-maximal effect.

Results for CN1C(=O)C2(c3ccccc31)C1CCCC=C1C(C#N)=C(N)C2(C#N)C#N (stereo not drawn) ?
rTrxR1 inhibitor: inconclusive; TrxR1 substrate: 3%[57.1 µM]; Sfp inh: 13µM*; KAT2A inh: inconclusive; VDR inh: 1%; GLS inhibitor: 23%

What do the screens show for `CCC(C)(C)n1nnnc1C(c1ccc2ncccc2c1)N1CCN(c2nc3ccccc3s2)CC1` (stereo not drawn)?
rTrxR1 inhibitor: -1%; TrxR1 substrate: 3%; Sfp inh: -14%; KAT2A inh: -5%; VDR inh: 11%; GLS inhibitor: 3%

How did O=C(CSc1nccc(=O)[nH]1)N1CCc2ccccc2C1 do in these assays?
rTrxR1 inhibitor: 24%; TrxR1 substrate: 15%; Sfp inh: -5%; KAT2A inh: -9%; VDR inh: 18%; GLS inhibitor: -2%

Results for CCOc1ccc(CNC(=O)c2ccc3oc(=O)n(Cc4ccccc4)c3c2)cc1 ?
rTrxR1 inhibitor: 16%[57.1 µM]; TrxR1 substrate: 4%[57.1 µM]; KAT2A inh: -2%; VDR inh: 3%; GLS inhibitor: 8%

How did CC1(C(=O)CSc2nc3ccccc3[nH]2)CCC(=O)O1 (stereo not drawn) do in these assays?
rTrxR1 inhibitor: 12%[57.1 µM]; TrxR1 substrate: 9%[57.1 µM]; Sfp inh: -14%; KAT2A inh: -4%; VDR inh: 1%; GLS inhibitor: -3%

How did COc1ccc(C2(CNC(=O)/C=C\c3ccco3)CCCC2)cc1OC do in these assays?
rTrxR1 inhibitor: 10µM*; TrxR1 substrate: -1%; Sfp inh: 18µM*; KAT2A inh: -1%; VDR inh: 14%; GLS inhibitor: -10%

What do the screens show for `Cc1c(NC2=C(Cl)C(=O)N(c3ccccc3Cl)C2=O)c(=O)n(-c2ccccc2)n1C`?
rTrxR1 inhibitor: 20µM*; TrxR1 substrate: 9%; Sfp inh: 50µM*; KAT2A inh: 0%; VDR inh: -24%; GLS inhibitor: -6%

Results for Cc1ccc(-c2noc(C3CCCN(S(=O)(=O)c4ccc5ccccc5c4)C3)n2)o1 (stereo not drawn) ?
rTrxR1 inhibitor: -16%; TrxR1 substrate: 9%; Sfp inh: -18%; KAT2A inh: 0%; VDR inh: 6%; GLS inhibitor: -1%

Results for CC(=O)c1ccc2c(c1)Nc1ccccc1S2 ?
rTrxR1 inhibitor: 22%[57.1 µM]; TrxR1 substrate: -15%; Sfp inh: 6%; KAT2A inh: -5%; VDR inh: -4%; GLS inhibitor: 2%

Results for O=C(NC(=S)Nn1cnnc1)c1ccccc1 ?
rTrxR1 inhibitor: -11%; TrxR1 substrate: 9%; KAT2A inh: 1%; VDR inh: -15%; GLS inhibitor: 22%

What do the screens show for `CCOC(=O)C1(CCc2ccccc2)CCN(Cc2ccn[nH]2)CC1`?
rTrxR1 inhibitor: -1%; TrxR1 substrate: -4%; Sfp inh: -7%; KAT2A inh: 0%; VDR inh: -20%; GLS inhibitor: 4%

How did Cc1cc(N2CCN(c3ccccc3F)CC2)nc2cc(O)ccc12 do in these assays?
rTrxR1 inhibitor: 10%; TrxR1 substrate: 17%; Sfp inh: 5%; KAT2A inh: 13µM*; VDR inh: 3%; GLS inhibitor: 1%

Results for Cc1ccc(/C=C/C(=O)Nc2cc(=O)n(C)c(=O)n2C)o1 ?
rTrxR1 inhibitor: 7.9µM*; TrxR1 substrate: -5%; Sfp inh: -81%; KAT2A inh: -9%; VDR inh: inconclusive; GLS inhibitor: 8%
